# Source: PubChem BioAssay
# This excerpt belongs to a sample that is enriched for hits.
# Tg IFNy HTS: inhibitors of Toxoplasma gondii growth with IFN-gamma | activity change, negative = inhibition, % (concentration not given with the values) | actives 3.8% (n = 69,000) | AID 1259416 | Toxoplasma gondii growth in IFN-gamma-treated host cells; hits give low values; in the data active = activity change below about -70%, passing the limit was not always enough;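 also: host cells are HeLa cells infected with Toxoplasma gondii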
# An asterisk follows results filed as active; ! = repeats disagree.
SMILES,Tg IFNy HTS
CCn1c(-c2cc(NC(=O)c3cccnc3)n[nH]2)cc2ccc(OC)cc21,-30
CCc1ccc(Nc2nc(C(=O)NCc3ccccc3)nc3ccccc23)cc1,-28
CCOC(=O)N1CCC2(CC1)N=C(c1ccccc1O)CC(c1cc(Cl)ccc1O)N2 (stereo not drawn),-36
OC[C@H]1O[C@@H](n2cnc3c(NCc4ccco4)ncnc32)[C@H](O)[C@@H]1O,-83*
COc1ccc(CN2C(=O)N(C)C3(CCN(Cc4cccc(Oc5ccccc5)c4)CC3)C2=O)cc1,-81*
N[C@@H](Cc1cc(CP(=O)(O)O)cc(-c2ccccc2Cl)c1)C(=O)O,28
COc1cccc(CC2CC(c3ccccc3)=NO2)c1OCc1c(Cl)cccc1Cl (stereo not drawn),-96*
CCC(CC)CN1C[C@H]2OCCN(Cc3cnn(C)c3)[C@H]2C1,0
O=C(CN1C(=O)c2cccc3cccc(c23)C1=O)OCCCc1ccncc1,-73*
S=c1nc[nH]c2nc[nH]c12,-71*
C[C@H]1CC=CC[C@H](c2ccc(F)cc2)NC(=O)[C@H](Cc2ccccc2)N(C)C(=O)c2ccccc2O1 (mixture of isomers),-34
Cc1ccsc1CN(C)c1nc(-c2cccnc2)nc2c1cnn2C,-74*
CC1CCN(CCCC(=O)c2ccc(F)cc2)CC1,12
O=C(c1ccnnc1)N1CCc2ncnc(-c3ccc(F)cc3)c2CC1,-4
Cc1ccc2[nH]c(=O)c(-c3nc(-c4ccc(OC(C)C)cc4)no3)c(O)c2c1,60
S=C(NN=C1CCCC1)NC1CC2CCC1C2 (stereo not drawn),-45
COc1ccc(S(=O)(=O)Nc2ccc3c(c2)C(=O)N([C@H](C)CO)C[C@H](C)[C@H](CN(C)S(=O)(=O)c2ccc(Cl)cc2)OCCCC[C@@H](C)O3)cc1,-38
COc1ccc(CNC(Cc2cccs2)c2nc(C)cs2)cc1Cn1cccn1 (stereo not drawn),40
O=C(Nc1c(C(=O)NCc2cccnc2)[nH]c2ccccc12)c1ccc(Cl)cc1,-56
FC(F)(F)c1cc2[nH]c(=S)[nH]c2cc1Cl,-93*
COc1ccc(-c2nc3c(s2)CN(S(=O)(=O)c2cccc(F)c2)CC3)cc1,-4
COc1ccc(-c2cc(N)nc3[nH]ccc23)cc1C,-78*
N#Cc1nccnc1N1CCN(S(=O)(=O)c2ccc(F)cc2)CC1,36
Cc1oc(-c2ccc(NC(=O)Cc3ccc(F)cc3)cc2)nc1Cn1cccn1,11
O=C(NC1=NCCCN1)c1c(Cl)cccc1Cl,-21
SMILES,Tg IFNy HTS
Cc1cccc(-n2c(SCC(N)=O)nnc2-c2cccs2)c1C,-3
CC(C)(C)N(Cc1ccco1)Cc1nc(-c2ccco2)no1,0
COc1ccc(-c2nc(CCNC(=O)c3ccccc3F)cs2)cc1,412
O=C(Nc1ccc2nc[nH]c2c1)c1ccc(=O)n(CC(=O)N2CCc3ccccc32)c1,-3
CC(C)c1cc(-c2n[nH]c(=O)n2-c2ccc3c(ccn3C)c2)c(O)cc1O,-79*
CCN1c2ncccc2C(=O)NC12CCN(C(=O)c1ccc(Cn3cccn3)o1)CC2,4
Cc1cccnc1N1CCN(C(=O)c2cn(CC3CCCNC3)nn2)CC1 (stereo not drawn),2
NC(=O)C1(N2CCCCC2)CCN(c2ncc(S(=O)(=O)c3ccccc3)c(N)n2)CC1,69
O=C(c1ccccc1)c1ccccc1C(=O)c1ccccc1,-10
Cc1ccc(C(=O)NCCc2sc(-c3ccc(F)cc3)nc2C)cc1,-58
C=CCn1c(=O)c(C(=O)NCc2ccccc2)c(O)c2ccccc21,442
CCc1nc(Cn2ccnc2-c2nc(-c3ccccc3)cs2)no1,61
CCN(C(=O)CN1CCCC(O)(Cn2cnc3ccccc32)C1)C1CCS(=O)(=O)C1 (stereo not drawn),-8
Cc1cccc(Nc2cc(N3CCOCC3)c3noc4c3c2C(=O)c2ccccc2-4)c1,-28
Fc1ccccc1CSc1nc(NCc2ccco2)c2ccccc2n1,-17
Clc1ccccc1CSc1nc2ccccc2[nH]1,-37
Cc1cc(Nc2ccc(C(=O)O)cc2)nc(N)n1,68
COc1cc(N2CCC(N(C)C)CC2)ccc1Nc1ncc(Cl)c(Nc2ccccc2P(C)(C)=O)n1,-74*
CN(C)c1ccc(CN2CCC(c3cc4c(ncn4C)c(-c4ccccc4)n3)CC2)cc1,-20
CC(=O)c1nc(-c2cccs2)n(-c2ccc(C)cc2)n1,11
Cc1cnc(N2CCC3(CC2)CN(C(=O)c2cscn2)CCO3)nc1,6
O=C(c1cccnc1)N1CCC2(COCc3cnc(NCC4CC4)nc32)C1 (stereo not drawn),-39
CSc1nc(N)nc(COc2ccccc2Cl)n1,47
COc1nc(C)c(CC(=O)N2Cc3ccccc3CC2C2CCOCC2)c(OC)n1 (stereo not drawn),-39
COCCN1C(=O)CCc2cc(NS(=O)(=O)c3ccc(C)c(C)c3)ccc21,22
Cn1c(C(=O)NCc2ccco2)cc2c1c1ccccc1n2CC1CC1,4
CC(C)NC(=O)N1[C@H](CNC(=O)CN(C)C)[C@H](c2ccccc2)[C@@H]1CO,-11
O=C(NC(=S)Nc1cccnc1)c1ccccc1,-11
FC(F)(F)c1cccc(C2c3[nH]c4ccccc4c3CCN2Cc2ccn[nH]2)c1 (stereo not drawn),21
O=C(Cn1ncc2c(N3CCCCC3)ncnc21)NCc1ccccc1,-92*
